# Laboratory results taken from ChEMBL document CHEMBL3988442, “University of Dundee, Small-Polar-MMV Screening Library” (2021).
# For some of these results: Results with a measured potency or affinity are listed apart.
# How the values were obtained:
# Design in all cases: scale not given: direction of the effect not stated beside the values
# [1] = molecular target: Protein translocase subunit SecA (Escherichia coli (strain K12)) (UniProt P10408); test: Assay to Identify E. coli SecA ATPase Inhibitors; assay type: functional; settings: 30 µM
# Protein translocase subunit SecA (Escherichia coli (strain K12)), sequence (P10408 whole entry): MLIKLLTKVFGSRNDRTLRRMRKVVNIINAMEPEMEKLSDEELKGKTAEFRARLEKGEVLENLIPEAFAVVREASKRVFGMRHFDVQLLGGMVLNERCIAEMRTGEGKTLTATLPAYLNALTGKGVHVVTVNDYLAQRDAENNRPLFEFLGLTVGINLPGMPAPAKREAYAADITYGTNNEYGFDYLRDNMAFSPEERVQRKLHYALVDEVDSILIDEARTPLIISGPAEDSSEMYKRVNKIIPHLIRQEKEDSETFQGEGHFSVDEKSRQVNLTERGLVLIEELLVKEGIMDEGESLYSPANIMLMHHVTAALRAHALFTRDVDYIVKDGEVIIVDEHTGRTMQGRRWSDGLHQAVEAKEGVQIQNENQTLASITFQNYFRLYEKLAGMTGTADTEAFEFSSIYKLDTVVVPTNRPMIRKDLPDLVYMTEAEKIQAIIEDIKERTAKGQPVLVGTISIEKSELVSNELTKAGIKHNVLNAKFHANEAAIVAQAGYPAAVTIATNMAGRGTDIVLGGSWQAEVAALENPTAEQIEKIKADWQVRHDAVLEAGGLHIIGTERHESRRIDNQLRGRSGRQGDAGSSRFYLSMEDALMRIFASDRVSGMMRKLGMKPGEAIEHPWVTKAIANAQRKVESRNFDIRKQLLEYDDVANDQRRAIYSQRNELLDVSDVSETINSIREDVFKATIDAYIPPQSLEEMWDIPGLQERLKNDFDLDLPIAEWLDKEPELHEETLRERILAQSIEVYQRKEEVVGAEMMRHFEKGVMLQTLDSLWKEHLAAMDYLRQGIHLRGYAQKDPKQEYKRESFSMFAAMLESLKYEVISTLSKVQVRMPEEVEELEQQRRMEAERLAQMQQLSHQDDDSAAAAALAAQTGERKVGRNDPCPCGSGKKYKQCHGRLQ
# [2] = molecular target: T1, Ubiquitin-activating enzyme e1, putative (Leishmania donovani (strain BPK282A1)) (UniProt E9BSI1); test: Leishmania donovani Ubiquitin Activating Enzyme (LdE1); assay type: functional; settings: 30 µM
# T1 sequence (whole entry): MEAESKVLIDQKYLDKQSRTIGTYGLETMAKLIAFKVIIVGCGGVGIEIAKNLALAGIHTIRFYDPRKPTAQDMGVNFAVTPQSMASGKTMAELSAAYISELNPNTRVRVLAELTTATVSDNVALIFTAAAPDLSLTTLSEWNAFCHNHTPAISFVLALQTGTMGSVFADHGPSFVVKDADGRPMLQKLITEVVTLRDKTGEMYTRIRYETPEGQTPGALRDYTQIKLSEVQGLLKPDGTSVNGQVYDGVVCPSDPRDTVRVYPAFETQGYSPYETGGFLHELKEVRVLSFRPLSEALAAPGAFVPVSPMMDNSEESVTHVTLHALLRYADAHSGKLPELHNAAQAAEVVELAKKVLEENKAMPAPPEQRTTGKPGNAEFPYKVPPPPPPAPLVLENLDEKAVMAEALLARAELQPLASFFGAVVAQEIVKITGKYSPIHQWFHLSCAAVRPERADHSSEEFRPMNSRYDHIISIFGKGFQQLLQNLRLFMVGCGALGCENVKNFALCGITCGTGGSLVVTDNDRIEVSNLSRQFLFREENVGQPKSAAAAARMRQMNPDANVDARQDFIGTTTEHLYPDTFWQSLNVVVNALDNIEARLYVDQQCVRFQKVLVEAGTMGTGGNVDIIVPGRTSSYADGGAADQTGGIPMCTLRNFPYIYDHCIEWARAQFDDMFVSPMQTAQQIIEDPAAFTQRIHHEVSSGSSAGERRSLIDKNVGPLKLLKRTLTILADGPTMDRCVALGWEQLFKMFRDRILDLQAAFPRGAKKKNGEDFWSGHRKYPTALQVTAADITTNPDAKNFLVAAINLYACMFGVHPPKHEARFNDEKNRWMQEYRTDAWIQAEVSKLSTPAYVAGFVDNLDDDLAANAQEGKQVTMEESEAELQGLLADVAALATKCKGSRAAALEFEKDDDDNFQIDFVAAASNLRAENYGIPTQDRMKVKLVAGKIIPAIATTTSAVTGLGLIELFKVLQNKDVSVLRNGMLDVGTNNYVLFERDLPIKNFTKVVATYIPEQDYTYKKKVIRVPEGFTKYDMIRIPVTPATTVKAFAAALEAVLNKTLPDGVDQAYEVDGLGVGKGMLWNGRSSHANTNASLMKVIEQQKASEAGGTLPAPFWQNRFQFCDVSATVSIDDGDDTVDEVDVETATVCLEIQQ
# [3] = molecular target: AMP-activated protein kinase, AMPK (Homo sapiens) (UniProt P54646+O43741+P54619+Q9UGJ0+Q9Y478+Q13131+Q9UGI9); test: AMP-dependent Kinase enzyme assay. An in vitro enzyme assay that detects ADP turnover that is directly proportional to AMPK activity. This uses naive AMPK that is activated during the assay with MK-8722; assay type: functional; settings: 30 µM
# [4] = molecular target: Sialic acid-binding Ig-like lectin 9 (Homo sapiens) (UniProt Q9Y336); test: Hs-Siglec9 ALPHAscreen SOP 20170721; settings: 10 µM
# Sialic acid-binding Ig-like lectin 9 (Homo sapiens), sequence (Q9Y336 whole entry): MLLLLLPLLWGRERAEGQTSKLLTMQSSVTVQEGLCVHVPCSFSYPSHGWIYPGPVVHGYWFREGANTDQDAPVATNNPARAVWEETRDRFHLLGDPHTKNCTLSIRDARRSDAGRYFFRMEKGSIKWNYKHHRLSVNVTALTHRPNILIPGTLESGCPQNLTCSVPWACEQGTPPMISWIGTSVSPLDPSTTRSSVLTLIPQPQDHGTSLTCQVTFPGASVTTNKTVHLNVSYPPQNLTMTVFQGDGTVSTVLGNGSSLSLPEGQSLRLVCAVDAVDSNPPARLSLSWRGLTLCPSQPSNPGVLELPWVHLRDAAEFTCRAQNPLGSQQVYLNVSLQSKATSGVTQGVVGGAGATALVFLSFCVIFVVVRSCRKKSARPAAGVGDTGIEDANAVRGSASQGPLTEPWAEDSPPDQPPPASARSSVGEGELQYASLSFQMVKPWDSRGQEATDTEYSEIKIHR
# [5] = test system: Trypanosoma cruzi; test: Trypanosoma cruzi phosphomannomutase and mannose-1-phosphate guanylyltransferase assay; assay type: functional; settings: 10 µM
# [6] = molecular target: T2, Arginase-2, mitochondrial (Homo sapiens) (UniProt P78540); test: in vitro enzyme assay to detect the production of urea directly proportional to the activity of Arginase II; assay type: functional; settings: 33.3 µM; also: in the data most compounds retested in dose-response had high values
# T2 sequence (whole entry): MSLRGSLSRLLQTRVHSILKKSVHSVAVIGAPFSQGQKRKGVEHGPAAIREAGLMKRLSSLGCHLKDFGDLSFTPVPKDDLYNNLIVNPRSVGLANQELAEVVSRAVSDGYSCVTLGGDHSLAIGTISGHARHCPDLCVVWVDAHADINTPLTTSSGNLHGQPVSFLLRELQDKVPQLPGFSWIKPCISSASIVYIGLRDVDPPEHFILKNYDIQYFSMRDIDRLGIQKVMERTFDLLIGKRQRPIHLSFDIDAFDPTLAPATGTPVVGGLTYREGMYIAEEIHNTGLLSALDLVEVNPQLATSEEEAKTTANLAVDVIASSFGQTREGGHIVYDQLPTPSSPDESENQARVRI
# [7] = molecular target: T3, Proteasome subunit beta (Trypanosoma cruzi) (UniProt O96673); test: Trypanosoma cruzi proteasome chymotrypsin-like activity (TcProtChymo) assay.; also: in the data most compounds retested in dose-response had high values; assay type: functional; settings: 9.37 µM
# T3 sequence (whole entry): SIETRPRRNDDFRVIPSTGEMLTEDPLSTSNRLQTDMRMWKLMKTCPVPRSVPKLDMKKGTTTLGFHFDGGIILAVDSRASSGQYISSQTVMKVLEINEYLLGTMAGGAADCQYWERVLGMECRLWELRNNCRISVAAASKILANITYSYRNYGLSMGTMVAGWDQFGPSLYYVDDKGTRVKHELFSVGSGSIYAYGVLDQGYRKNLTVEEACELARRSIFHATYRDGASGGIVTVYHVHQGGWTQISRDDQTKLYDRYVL
# [8] = species: Homo sapiens; test: To identify inhibition of the IFN signalling (Jak-Stat) pathway via expression of an eGFP reporter gene under the control of an IFN-stimulated response element (ISRE) containing MxA promoter.; assay type: functional; settings: 30 µM
# [9] = molecular target: T4, Tyrosyl-tRNA synthetase, putative (Trypanosoma cruzi (strain CL Brener)) (UniProt Q4DSP6); test: Trypanosoma cruzi tyrosyl tRNA synthetase (TcYRS) _High Tyrosine SOP; assay type: functional; settings: 30 µM; also: in the data most compounds retested in dose-response had high values
# T4 sequence (whole entry): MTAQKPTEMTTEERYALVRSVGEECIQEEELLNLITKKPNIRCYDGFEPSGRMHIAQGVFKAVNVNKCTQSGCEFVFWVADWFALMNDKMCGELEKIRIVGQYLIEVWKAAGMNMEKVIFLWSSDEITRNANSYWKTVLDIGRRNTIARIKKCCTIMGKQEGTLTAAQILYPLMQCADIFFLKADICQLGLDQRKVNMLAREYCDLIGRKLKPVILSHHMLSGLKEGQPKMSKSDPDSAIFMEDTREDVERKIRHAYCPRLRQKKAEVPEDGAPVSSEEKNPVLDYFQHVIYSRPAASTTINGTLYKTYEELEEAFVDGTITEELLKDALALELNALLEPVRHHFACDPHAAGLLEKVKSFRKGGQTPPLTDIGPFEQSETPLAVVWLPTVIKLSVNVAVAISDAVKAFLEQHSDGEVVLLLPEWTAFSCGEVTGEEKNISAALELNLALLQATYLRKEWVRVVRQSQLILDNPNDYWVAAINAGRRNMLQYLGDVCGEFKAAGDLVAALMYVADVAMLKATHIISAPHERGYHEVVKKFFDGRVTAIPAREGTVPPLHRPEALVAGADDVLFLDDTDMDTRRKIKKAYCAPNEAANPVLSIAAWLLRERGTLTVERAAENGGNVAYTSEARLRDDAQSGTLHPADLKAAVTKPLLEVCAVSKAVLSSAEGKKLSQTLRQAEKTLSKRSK
# [10] = molecular target: T4, Tyrosyl-tRNA synthetase, putative (Trypanosoma cruzi (strain CL Brener)); test: Trypanosoma cruzi tyrosyl tRNA synthetase (TcYRS) SOP; assay type: functional; settings: 30 µM
# [11] = molecular target: Chromo domain-containing protein 1 (Saccharomyces cerevisiae (strain ATCC 204508 / S288c) (Baker's yeast)) (UniProt P32657); test: ScCHD-1 Enzyme Inhibition Assay; assay type: functional; settings: 30 µM; also: in the data most compounds retested in dose-response had high values
# Chromo domain-containing protein 1 (Saccharomyces cerevisiae (strain ATCC 204508 / S288c) (Baker's yeast)), sequence (P32657 whole entry, the tested form may be a part): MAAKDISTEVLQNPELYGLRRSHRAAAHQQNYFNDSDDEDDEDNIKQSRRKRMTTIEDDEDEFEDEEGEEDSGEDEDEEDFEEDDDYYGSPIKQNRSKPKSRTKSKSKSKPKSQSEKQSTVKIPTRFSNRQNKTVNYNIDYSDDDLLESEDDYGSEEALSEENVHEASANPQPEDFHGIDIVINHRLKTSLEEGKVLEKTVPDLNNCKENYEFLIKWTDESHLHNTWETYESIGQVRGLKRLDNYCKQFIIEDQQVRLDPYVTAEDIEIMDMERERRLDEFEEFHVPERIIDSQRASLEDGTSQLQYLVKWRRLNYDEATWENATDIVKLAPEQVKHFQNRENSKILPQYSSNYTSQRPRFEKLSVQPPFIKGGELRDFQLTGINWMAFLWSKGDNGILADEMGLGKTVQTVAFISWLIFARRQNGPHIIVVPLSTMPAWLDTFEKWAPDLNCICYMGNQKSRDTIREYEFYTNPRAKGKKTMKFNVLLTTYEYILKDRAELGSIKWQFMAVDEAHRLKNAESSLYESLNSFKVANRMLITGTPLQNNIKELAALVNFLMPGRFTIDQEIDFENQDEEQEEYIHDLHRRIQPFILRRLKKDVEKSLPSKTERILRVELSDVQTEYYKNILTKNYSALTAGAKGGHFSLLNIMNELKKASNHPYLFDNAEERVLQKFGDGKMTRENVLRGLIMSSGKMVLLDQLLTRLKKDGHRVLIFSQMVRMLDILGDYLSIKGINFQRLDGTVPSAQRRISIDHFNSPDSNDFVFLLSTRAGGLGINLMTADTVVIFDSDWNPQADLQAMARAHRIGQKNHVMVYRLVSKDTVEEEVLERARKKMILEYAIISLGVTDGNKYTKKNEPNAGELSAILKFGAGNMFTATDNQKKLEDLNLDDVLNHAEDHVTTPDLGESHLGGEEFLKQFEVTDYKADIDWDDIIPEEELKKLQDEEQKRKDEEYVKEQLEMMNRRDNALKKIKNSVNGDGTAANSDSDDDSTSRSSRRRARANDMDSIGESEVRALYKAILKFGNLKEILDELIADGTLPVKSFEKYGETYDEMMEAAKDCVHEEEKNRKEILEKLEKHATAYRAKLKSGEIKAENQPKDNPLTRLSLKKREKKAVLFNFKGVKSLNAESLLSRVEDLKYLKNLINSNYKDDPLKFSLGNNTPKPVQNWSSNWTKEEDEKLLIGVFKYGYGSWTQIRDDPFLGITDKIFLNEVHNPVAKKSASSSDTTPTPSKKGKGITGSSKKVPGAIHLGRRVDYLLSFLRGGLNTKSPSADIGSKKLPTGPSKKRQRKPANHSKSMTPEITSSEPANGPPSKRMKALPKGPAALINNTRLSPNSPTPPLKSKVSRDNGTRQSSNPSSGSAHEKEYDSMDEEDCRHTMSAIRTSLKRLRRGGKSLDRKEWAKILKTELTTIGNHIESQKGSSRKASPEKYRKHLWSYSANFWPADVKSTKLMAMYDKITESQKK
SMILES,Percent Effect [1] [%],Percent Effect [2] [%],Percent Effect [3] [%],Percent Effect [4] [%],Percent Effect [5] [%],Percent Effect [6] [%],Percent Effect [7] [%],Percent Effect [8] [%],Percent Effect [9] [%],Percent Effect [10] [%],Percent Effect [11] [%]
O=C(NC1CCN(c2snc3ccccc23)CC1)C1CCC1,-4.68,16.5,-3.67,3.44,-1.74,-1.07,9.43,21.9,4.17,20.2,-33
CN(Cc1ccco1)C(=O)[C@H]1CSCN1C(=O)OC(C)(C)C,-4.45,15.8,-5.01,13.2,5.7,-4.32,8.21,-0.327,4.43,13.6,-3.35
C[S+]([O-])c1nncn1CC(=O)c1cccc(Cl)c1 (stereo unspecified),-7.89,16.2,-4.48,23.3,6.16,3.72,10.4,-1.98,5.38,8.64,-6.7
CC(C)OCCOCc1cccc(NC(=O)NCc2ccccn2)c1,-5.4,10.4,0.256,12,6.79,-24.8,19.3,-1.08,2.15,8.64,-6.3
O=C(c1ccc[nH]1)N1CCn2cc(Cn3cncn3)nc2C1,-0.971,2.67,2.39,-2.2,-3.94,3.03,11.2,13.4,3.19,-1.28,-3.1
CS(=O)(=O)NCC1CCCN(Cc2ccc(F)c3cccnc23)C1 (stereo unspecified),-1.47,2.6,-1.1,10.8,-2.06,-4.14,18.5,16.9,5.38,13.6,3.65
O=C(c1cnccn1)N1CCOC2(CCN(Cc3ccsc3)CC2)C1,-1.55,0,2.03,7.22,1.16,-52.1,0,-18.7,2.08,2.5,-4.34
CCn1nnc2c1C(COC)CN(C(=O)COc1ccccc1)C2 (stereo unspecified),-3.61,0,-1.01,-0.576,-2.73,0,10.4,-3.63,5.94,3.66,9.82
c1ccc(CN2CC[C@@H]3O[C@@H](COCC4CCOCC4)CC[C@@H]32)nc1,-4.64,10.7,1.98,-3.4,-0.394,2.1,12.4,-2.6,2.13,8.97,-2.41
Cc1ccc(N2CCCN(C(=O)c3cc(Cl)c[nH]3)CC2)nn1,-3.96,-5.48,4.73,4.6,-3.17,3.59,9.33,2.32,12.5,23.5,-1.25
O=C(c1cccc2c1OCCO2)N1CCCC(n2ccnc2)C1 (stereo unspecified),-2.67,5.26,2.73,-0.188,-9.77,3.45,2.17,13.9,3.43,4.88,3.23
